Bioassay records (PubChem BioAssay)
In the library only some 1.8% were active in any assay of this set; here they are far more common.
LYPLA1 counter: blocks human lysophospholipase 1, a PME1 counter-screen | 320,000 compounds, 0.16% hits | inhibition, % at 5.9 µM | recombinant LYPLA1, FP-Rh probe fluorescence polarization | AID 2174;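 active = inhibition above the mean of all tested compounds plus 3 SD, set per campaign, cut at about 14% in these data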;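 also: inhibitors block serine hydrolase probe labeling of LYPLA1 so polarization falls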
Target sequence (O75608 whole entry, looked up): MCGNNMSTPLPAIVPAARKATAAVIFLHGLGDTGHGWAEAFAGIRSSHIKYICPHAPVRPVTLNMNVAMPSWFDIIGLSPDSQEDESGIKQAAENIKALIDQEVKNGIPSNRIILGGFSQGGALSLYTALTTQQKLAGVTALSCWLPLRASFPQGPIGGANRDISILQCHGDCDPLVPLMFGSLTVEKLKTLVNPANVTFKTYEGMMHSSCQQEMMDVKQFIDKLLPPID
PME-1 inh: PME-1 (human) inhibition; Q9Y570; AID 2130; 320,000 compounds, 0.53% hits; inhibition, % at 5.9 µM; recombinant PME-1, FP-Rh probe fluorescence polarization;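 active = inhibition above the campaign mean of all compounds plus 3 SD, cut at about 26% in these data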;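 also: competitive labeling of PME-1 active site by serine hydrolase directed probe; inhibitors block probe labeling so polarization falls and inhibition rises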
LYPLA2 counter: counter-screen for PME1 inhibitors: inhibitors of human LYPLA2; recombinant LYPLA2, FP-Rh probe fluorescence polarization; O95372; AID 2177; 320,000 compounds, 0.38% hits; inhibition, % at 5.9 µM;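 active = inhibition above the screen-wide mean plus 3 SD, limit set per campaign, cut at about 26% in these data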
Target sequence (O95372 whole entry, looked up): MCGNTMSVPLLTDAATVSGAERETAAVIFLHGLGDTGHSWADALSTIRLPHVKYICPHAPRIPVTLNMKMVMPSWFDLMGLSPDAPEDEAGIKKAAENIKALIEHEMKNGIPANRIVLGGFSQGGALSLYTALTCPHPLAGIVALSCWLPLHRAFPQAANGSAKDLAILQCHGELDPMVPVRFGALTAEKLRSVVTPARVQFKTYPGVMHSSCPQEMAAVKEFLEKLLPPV
GSTO1 counter: counter-screen for RBBP9 inhibitors: inhibitors of human GSTO1. P78417. recombinant GSTO1, activity-based probe fluorescence polarization. inhibition, % at 5.96 µM. 300,000 compounds, 1.1% hits. AID 1974;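 active = inhibition above the campaign mean inhibition plus 3 SD, cut at about 35% in these data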
Target sequence (P78417 whole entry, looked up): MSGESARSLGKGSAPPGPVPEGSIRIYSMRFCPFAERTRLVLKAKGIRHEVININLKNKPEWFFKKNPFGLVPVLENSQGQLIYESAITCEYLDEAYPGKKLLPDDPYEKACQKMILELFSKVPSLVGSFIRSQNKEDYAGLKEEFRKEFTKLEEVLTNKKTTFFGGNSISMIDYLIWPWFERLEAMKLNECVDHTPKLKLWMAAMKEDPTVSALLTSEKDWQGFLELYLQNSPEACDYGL
PAD4 FP inh: PAD4 (human) enzyme inhibition | Q9UM07 | inhibition, % at 6.36 µM | recombinant PAD4, RCA probe fluorescence polarization | 330,000 compounds, 0.41% hits;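 active = percent inhibition above a cutoff equal to the mean of all tested compounds plus 3 SD, cut at about 15% in these data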
Fam108B counter: Fam108B inhibition, counter-screen for RBBP9 inhibitors; recombinant Fam108B, FP-Rh probe fluorescence polarization; inhibition, % at 9.51 µM; 300,000 compounds, 0.33% hits;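 active = inhibition above the screen mean inhibition plus 3 SD, computed separately per campaign, cut at about 18% in these data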;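 also: inhibitors lower polarization as less probe binds the enzyme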
Fam108b inh conf: Fam108b (mouse) hydrolase inhibition, confirmation assay. recombinant Fam108b, FP-Rh probe fluorescence polarization. 930 compounds, 44% hits. shares compounds with Fam108B counter. inhibition, % at 9.51 µM;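 active = inhibition above a limit from the primary screen, the mean over all compounds plus 3 SD, cut at about 19% in these data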;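 also: inhibitors free the probe so polarization falls as inhibition rises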
Fam108b inh: inhibits mouse Fam108b in gel-based ABPP. shares compounds with Fam108B counter. inhibition, % at 20 µM. 260 compounds, 44% hits. recombinant Fam108b, fluorophosphonate probe; in the data active = inhibition above about 40%
Hits are given with their value.

How did CCOC(=O)c1c(C)[nH]c(C2=NNC(=Nc3ccccc3OC)SC2)c1C do in these assays?
LYPLA1 counter: inactive; PME-1 inh: inactive; LYPLA2 counter: inactive; GSTO1 counter: inactive; PAD4 FP inh: inactive; Fam108B counter: inactive

How did COc1cc(OC)cc(C(=O)NC(=S)N(Cc2ccccc2)C(C)C)c1 do in these assays?
LYPLA1 counter: inactive; PME-1 inh: inactive; LYPLA2 counter: inactive; GSTO1 counter: inactive; PAD4 FP inh: inactive; Fam108B counter: inactive

What do the screens show for `Cc1[nH]c2ccccc2c1/C=N/Nc1ccc([N+](=O)[O-])cc1`?
LYPLA1 counter: inactive; PME-1 inh: inactive; LYPLA2 counter: inactive; GSTO1 counter: inactive; PAD4 FP inh: inactive; Fam108B counter: inactive

How did COc1ccc(CCn2c(C)cc(C(=O)COC(=O)c3cnc(C)cn3)c2C)cc1 do in these assays?
LYPLA1 counter: inactive; PME-1 inh: inactive; LYPLA2 counter: inactive; GSTO1 counter: inactive; PAD4 FP inh: inactive; Fam108B counter: inactive

How did Cc1ccc(NC(=O)CCN2C(=O)NC3(CCCC3)C2=O)c(C)c1 do in these assays?
LYPLA1 counter: inactive; PME-1 inh: inactive; LYPLA2 counter: inactive; PAD4 FP inh: inactive

How did O=C(Nc1cccc(C(F)(F)F)c1)Nc1ccc(N2CCCC2)c(S(=O)(=O)Nc2ccccc2Cl)c1 do in these assays?
LYPLA1 counter: inactive; PME-1 inh: inactive; LYPLA2 counter: inactive; GSTO1 counter: inactive; PAD4 FP inh: inactive; Fam108B counter: 35; Fam108b inh conf: 32; Fam108b inh: 95

What do the screens show for `COc1cccc(NS(=O)(=O)c2ccc3c(c2)C2C=CCC2C(c2ccc(C(=O)O)cc2)N3)c1` (stereo unspecified)?
LYPLA1 counter: inactive; PME-1 inh: inactive; LYPLA2 counter: inactive; GSTO1 counter: inactive; PAD4 FP inh: inactive; Fam108B counter: 43; Fam108b inh conf: inactive

How did CCOC(=O)c1c(NC(=O)/C=C/c2ccc3c(c2)OCO3)sc(C)c1CC do in these assays?
LYPLA1 counter: inactive; PME-1 inh: inactive; LYPLA2 counter: inactive; GSTO1 counter: inactive; PAD4 FP inh: inactive; Fam108B counter: 81.6; Fam108b inh conf: inactive

Results for Oc1ccc(N=Cc2ccc(O)c(O)c2)cc1 ?
LYPLA1 counter: inactive; PME-1 inh: 46.5; LYPLA2 counter: inactive; GSTO1 counter: 87.9; PAD4 FP inh: inactive; Fam108B counter: 36.0; Fam108b inh conf: inactive

Results for COc1cc(/C=N/n2c(-c3ccc4c(c3)NC(=O)CO4)csc2=Nc2cccc(C)c2)ccc1O ?
LYPLA1 counter: inactive; PME-1 inh: inactive; LYPLA2 counter: inactive; GSTO1 counter: inactive; PAD4 FP inh: inactive; Fam108B counter: 21; Fam108b inh conf: inactive

How did O=C(O)c1ccc(NC(=O)c2cccc(C(=O)Nc3ccc(C(=O)O)cc3)n2)cc1 do in these assays?
LYPLA1 counter: inactive; PME-1 inh: inactive; LYPLA2 counter: inactive; GSTO1 counter: inactive; PAD4 FP inh: inactive; Fam108B counter: 21; Fam108b inh conf: inactive

How did O=C(NN=C1CCN(Cc2ccccc2)CC1)c1cc2ccccc2cc1O do in these assays?
LYPLA1 counter: inactive; PME-1 inh: 29; LYPLA2 counter: inactive; GSTO1 counter: inactive; PAD4 FP inh: inactive; Fam108B counter: 34; Fam108b inh conf: inactive

Results for CCOc1c(Cl)cc(/C=C/C(=O)N(CC)CC(=O)Nc2ccc(NC(C)=O)cc2)cc1OC ?
LYPLA1 counter: inactive; PME-1 inh: inactive; LYPLA2 counter: inactive; GSTO1 counter: inactive; PAD4 FP inh: inactive; Fam108B counter: inactive

Results for Cc1ccc(Nc2nc(-c3sc(NC(=O)c4ccc([N+](=O)[O-])cc4)nc3C)cs2)cc1 ?
LYPLA1 counter: inactive; PME-1 inh: inactive; LYPLA2 counter: inactive; GSTO1 counter: inactive; PAD4 FP inh: inactive; Fam108B counter: 22.3; Fam108b inh conf: inactive

What do the screens show for `N#C/C(=C\c1coc2ccc(O)cc2c1=O)C(=O)Nc1nc2ccccc2s1`?
LYPLA1 counter: inactive; PME-1 inh: inactive; LYPLA2 counter: inactive; GSTO1 counter: inactive; PAD4 FP inh: inactive; Fam108B counter: 44; Fam108b inh conf: inactive

What do the screens show for `COc1cc(/C=C/C(=O)OCC(=O)NCC(=O)Nc2cccc(C)c2C)ccc1OC(F)F`?
LYPLA1 counter: inactive; PME-1 inh: inactive; LYPLA2 counter: inactive; PAD4 FP inh: inactive

How did Cc1cc2nc(-c3ccc(SCc4ccc(C#N)cc4)nc3)[nH]c2cc1C do in these assays?
LYPLA1 counter: inactive; PME-1 inh: inactive; LYPLA2 counter: inactive; GSTO1 counter: inactive; PAD4 FP inh: inactive; Fam108B counter: 26; Fam108b inh conf: inactive

Results for COc1ccc2[nH]c3c(N4CCc5ccccc5C4)ncnc3c2c1 ?
LYPLA1 counter: inactive; PME-1 inh: 30; LYPLA2 counter: inactive; GSTO1 counter: inactive; PAD4 FP inh: inactive; Fam108B counter: 19; Fam108b inh conf: inactive

What do the screens show for `O=C(CCC(=O)Nc1ccc(Br)cc1)N/N=C/c1ccc(O)cc1`?
LYPLA1 counter: inactive; PME-1 inh: inactive; LYPLA2 counter: inactive; GSTO1 counter: inactive; PAD4 FP inh: inactive; Fam108B counter: inactive

How did CCn1c(CCl)nc2cc(S(=O)(=O)N3CCOCC3)ccc21 do in these assays?
PAD4 FP inh: inactive

What do the screens show for `Cc1ccc(NC(=O)CN2C(=O)N/C(=C/c3cccn3-c3ccc(C(=O)O)cc3)C2=O)cc1`?
LYPLA1 counter: inactive; PME-1 inh: inactive; LYPLA2 counter: inactive; GSTO1 counter: 37.2; PAD4 FP inh: inactive; Fam108B counter: 43.5; Fam108b inh conf: 39.4; Fam108b inh: inactive

How did O=c1c(=Cc2cc([N+](=O)[O-])cc([N+](=O)[O-])c2O)sc2nc3ccccc3n12 do in these assays?
Fam108b inh: inactive

How did CCc1ccc(S(=O)(=O)/N=C2\C=CC(=O)c3ccccc32)cc1 do in these assays?
LYPLA1 counter: inactive; PME-1 inh: inactive; LYPLA2 counter: inactive; GSTO1 counter: 67; PAD4 FP inh: inactive; Fam108B counter: 24; Fam108b inh conf: 21

What do the screens show for `CC(C)N(Cc1ccccc1)C(=O)COC(=O)c1cc[n+]([O-])cc1`?
PAD4 FP inh: inactive

Results for COc1ccc(/C=C/C(=O)OCC(=O)NC(C)CCc2ccccc2)cc1OC (stereo unspecified) ?
PAD4 FP inh: inactive

What do the screens show for `O=C(Nc1ccc(N2CCOCC2)cc1)Nc1ccc2nc(-c3ccco3)c(-c3ccco3)nc2c1`?
LYPLA1 counter: inactive; PME-1 inh: 65; LYPLA2 counter: inactive; GSTO1 counter: inactive; PAD4 FP inh: inactive; Fam108B counter: 26; Fam108b inh conf: inactive

What do the screens show for `CC1=CC(=O)c2c(O)ccc(O)c2C1=O`?
LYPLA1 counter: inactive; PME-1 inh: inactive; LYPLA2 counter: inactive; GSTO1 counter: 69; PAD4 FP inh: 23; Fam108B counter: 71; Fam108b inh conf: 43; Fam108b inh: 65
